Molecular target: Bromodomain-containing protein 4 (Homo sapiens) (UniProt O60885)
Conditions: Compound concentration 20.0 uM, Protein concentration 2.0 uM, Result type QC Liability

For `CC(C)[C@H](CO)Nc1nc(Nc2ccc(C(=O)O)c(Cl)c2)c2ncn(C(C)C)c2n1`, which ΔTm is on record?
Its ΔTm is 0.61 °C.

`CC(=O)Nc1c(F)cc(C(=O)N[C@H]2CC[C@H](O)CC2)cc1O[C@@H](C)c1ccccc1` was tested. Which ΔTm did it give?
The ΔTm was -1.18 °C.

How did the ΔTm turn out when `O=C1COc2cc(C(=O)N(Cc3ccc(C(=O)Nc4ccncn4)cc3)C3CC3)ccc2N1` was run?
Its ΔTm is 0.06 °C.

How did the ΔTm turn out when `Cc1nn(C)c(COc2ccc(N3CCN(S(=O)(=O)N(C)C)CC3)cc2)c1-c1cccc2c(CCCOc3cccc4ccccc34)c(C(=O)O)n(CCN3CCOCC3)c12` was run?
Its ΔTm is -12.6 °C.

For `CNS(=O)(=O)c1ccc(N(C)C)c(Nc2ncnc3cc(OC)c(OC)cc23)c1`, which ΔTm is on record?
Its ΔTm is -3.63 °C.

For `CN[C@@H](C)C(=O)N[C@H](C(=O)N1CCC[C@H]1c1nc(C(=O)c2ccc(F)cc2)cs1)C1CCCCC1`, which ΔTm is on record?
The ΔTm was -3.21 °C.

How did the ΔTm turn out when `Cn1c(C(=O)N[C@@H](CO)c2ccc(C(=O)O)cc2)cc2cc(Cl)ccc21` was run?
The ΔTm was 0.27 °C.

With `CN(C)C(=O)c1cc2cnc(Nc3ccc(N4CCN(CCCCNC(=O)COc5cccc6c5C(=O)N(C5CCC(=O)NC5=O)C6=O)CC4)cn3)nc2n1C1CCCC1` (configuration not stated) as the molecule, how does the ΔTm read?
The ΔTm was -0.39 °C.

Which ΔTm does the source give for `C[C@H]1CN(C2COC2)CCN1c1ccc(Nc2cc(-c3ccnc(N4CCn5c(cc6c5CC(C)(C)C6)C4=O)c3CO)cn(C)c2=O)nc1` here?
The ΔTm was -1.88 °C.

`C[C@@H]1OCC2(CCN(c3cnc(Sc4ccnc(N)c4Cl)c(N)n3)CC2)[C@@H]1N` was tested. Which ΔTm did it give?
The ΔTm was -2.61 °C.

With `CC1(C)Oc2ncnc(N)c2N=C1c1ccc([C@H]2CC[C@H](CC(=O)O)CC2)cc1` as the molecule, how does the ΔTm read?
The ΔTm was -1.69 °C.

How did the ΔTm turn out when `Cn1cc(Nc2nccc(N3CC4CCC(C3)N4C(=O)[C@@H]3CC3(F)F)n2)cn1` was run?
Its ΔTm is -1.13 °C.

Which ΔTm does the source give for `COc1cc(F)ccc1-c1cc(Nc2cc(CS(C)(=N)=O)ccn2)ncc1F` (configuration not stated) here?
The ΔTm was 0.98 °C.

Molecular target: T1, Transcription intermediary factor 1-alpha (Homo sapiens) (UniProt O15164)
T1 sequence (whole entry): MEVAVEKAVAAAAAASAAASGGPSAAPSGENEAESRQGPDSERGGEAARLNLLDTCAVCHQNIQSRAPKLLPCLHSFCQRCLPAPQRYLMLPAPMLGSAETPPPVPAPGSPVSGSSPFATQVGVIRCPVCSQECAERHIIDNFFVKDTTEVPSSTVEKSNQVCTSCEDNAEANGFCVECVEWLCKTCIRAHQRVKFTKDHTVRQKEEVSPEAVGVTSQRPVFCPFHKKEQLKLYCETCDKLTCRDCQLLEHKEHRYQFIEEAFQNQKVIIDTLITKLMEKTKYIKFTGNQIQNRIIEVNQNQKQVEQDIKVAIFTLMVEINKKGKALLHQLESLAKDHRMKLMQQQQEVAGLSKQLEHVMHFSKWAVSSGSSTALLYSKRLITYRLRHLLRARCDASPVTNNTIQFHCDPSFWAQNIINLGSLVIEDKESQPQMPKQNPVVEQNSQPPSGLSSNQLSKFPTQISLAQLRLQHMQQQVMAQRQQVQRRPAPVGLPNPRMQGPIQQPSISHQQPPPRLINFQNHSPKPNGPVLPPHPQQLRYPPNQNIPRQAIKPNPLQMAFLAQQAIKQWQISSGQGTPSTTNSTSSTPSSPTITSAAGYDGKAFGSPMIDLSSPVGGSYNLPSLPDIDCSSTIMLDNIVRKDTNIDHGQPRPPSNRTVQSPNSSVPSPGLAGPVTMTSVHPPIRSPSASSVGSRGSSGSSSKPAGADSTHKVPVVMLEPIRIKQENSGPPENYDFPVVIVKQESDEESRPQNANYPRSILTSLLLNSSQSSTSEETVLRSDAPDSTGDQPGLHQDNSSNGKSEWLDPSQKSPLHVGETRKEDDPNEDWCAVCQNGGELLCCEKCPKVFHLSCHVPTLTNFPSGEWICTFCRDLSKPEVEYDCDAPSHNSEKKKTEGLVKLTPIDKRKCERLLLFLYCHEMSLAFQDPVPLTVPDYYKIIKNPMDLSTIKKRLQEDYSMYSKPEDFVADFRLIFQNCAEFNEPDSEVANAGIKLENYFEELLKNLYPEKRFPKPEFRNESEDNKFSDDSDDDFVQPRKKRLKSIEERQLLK
Conditions: Compound concentration 20.0 uM, Protein concentration 2.0 uM, Result type QC Liability

`COc1cc(C(=O)NC2CCN(C)CC2)ccc1Nc1ncc2c(n1)N(C1CCCC1)CC(F)(F)C(=O)N2C` was tested. Which ΔTm did it give?
Its ΔTm is -2.21 °C.

For `CN1Cc2nccc(-c3cn(C)nc3-c3ccc(F)cc3)c2C1=O`, which ΔTm is on record?
The ΔTm was -1.67 °C.

Which ΔTm does the source give for `N[C@@H](CC(=O)O)Cn1nnc(-c2ccc(Oc3ncc(Cl)cc3F)cc2)n1` here?
Its ΔTm is -0.53 °C.

With `COc1cnccc1Nc1nc(-c2nn(Cc3c(F)cc(OCCO)cc3F)c3ccccc23)ncc1OC` as the molecule, how does the ΔTm read?
Its ΔTm is -4.33 °C.

`CC(=O)N1CCC(c2ccc(C(=O)NC3=NCCN3)cc2C(F)(F)F)CC1` was tested. Which ΔTm did it give?
The ΔTm was 0.31 °C.

`Cc1cc(OC2CCS(=O)(=O)CC2)cc(C)c1-c1cccc(COc2ccc(C(=O)O)c(F)c2)c1` was tested. Which ΔTm did it give?
The ΔTm was -2.6 °C.

`COc1cc(Nc2cnc(C#N)c(O[C@H](C)CN(C)C)n2)ncc1-c1cnn(C)c1` was tested. Which ΔTm did it give?
Its ΔTm is -2.76 °C.

How did the ΔTm turn out when `O=C(NCCN1CCOCC1)c1ccc2nn(CCOc3ccc(Cl)cc3)cc2c1` was run?
Its ΔTm is 0.35 °C.

How did the ΔTm turn out when `Cc1c(CN2CCC3(CC2)CN(c2ncnc4sc(CC(F)(F)F)cc24)C3)ccc2c1cc(C#N)n2CC(N)=O` was run?
Its ΔTm is 0.7 °C.

`CN(C)[C@H]1CC[C@H](Nc2ncc3ncnc(Nc4ccc(F)c(Cl)c4)c3n2)CC1` was tested. Which ΔTm did it give?
Its ΔTm is -1.12 °C.

For `C[C@]12CC[C@@H]3c4ccc(O)cc4CC[C@H]3[C@@H]1C[C@H]1OC(=O)C[C@]12O`, which ΔTm is on record?
Its ΔTm is 0.49 °C.

`CO[C@H]1CC[C@H](N(c2cc(F)c(Oc3ncc(Cn4nccn4)cc3C(F)(F)F)cc2C(=O)O)C(=O)[C@H]2CC[C@H](C)CC2)CC1` was tested. Which ΔTm did it give?
The ΔTm was -0.09 °C.

With `Cc1ccc(-c2cn3nc(C(=O)NC4(c5ccc(F)cc5)CN(C)C4)c(C(C)C)c3c(=O)[nH]2)cc1C` as the molecule, how does the ΔTm read?
Its ΔTm is 0.46 °C.

Which ΔTm does the source give for `CCc1ncnc(N2CCN(C(C)=O)CC2)c1C#Cc1ccc(N)nc1` here?
The ΔTm was -3.55 °C.

How did the ΔTm turn out when `Cc1csc(S(=O)(=O)N(CC(C)C)c2cc3c(cc2OCc2ccc(C(=O)O)cc2)CCC3)n1` was run?
Its ΔTm is -0.15 °C.

Which ΔTm does the source give for `COC(=O)c1ccc2c(c1)NC(=O)/C2=C(\Nc1ccc(-c2nccn2C)cc1)c1ccccc1` here?
Its ΔTm is -3.33 °C.

For `C[C@H](NC(=O)c1cnc2n1[C@](C)(Cc1ccc(C#N)cc1)C(=O)N2c1cc(Cl)c(F)c(Cl)c1)C(=O)NC1(c2ccccn2)CC1`, which ΔTm is on record?
Its ΔTm is 0 °C.

With `c1ccc2c(c1)SCc1c-2[nH]c2ccccc12` as the molecule, how does the ΔTm read?
Its ΔTm is -7.68 °C.

How did the ΔTm turn out when `CN[C@@H](C)C(=O)N[C@H](C(=O)N1CCC[C@H]1C(=O)N[C@H]1c2ccccc2C[C@H]1OCC#CC#CCO[C@@H]1Cc2ccccc2[C@@H]1NC(=O)[C@@H]1CCCN1C(=O)[C@@H](NC(=O)[C@H](C)NC)C1CCCCC1)C1CCCCC1` was run?
The ΔTm was -2.69 °C.

How did the ΔTm turn out when `CCN1CCN(Cc2ccc(C(=O)Nc3ccc(C)c(Oc4ccc5c(c4)CC(=O)N5)c3)cc2C(F)(F)F)CC1` was run?
Its ΔTm is -3.11 °C.

Which ΔTm does the source give for `CN1C(=O)Cc2ccc(-c3ccc(C[C@@H](C#N)NC(=O)[C@H]4N[C@@H]5CC[C@H]4C5)c(F)c3)cc21` here?
The ΔTm was 0.42 °C.

How did the ΔTm turn out when `COCCc1ccc(-c2c(C)nc3c(N4CCOCC4)ccnn23)cn1` was run?
The ΔTm was -1.13 °C.

`CP(C)(=O)c1ccc(CNC(=O)C2CCN(S(=O)(=O)c3cc(Cl)cc(Cl)c3)CC2)cc1` was tested. Which ΔTm did it give?
The ΔTm was 0.94 °C.

Which ΔTm does the source give for `COc1cc(N[C@@H]2CCCC[C@]2(O)C(F)(F)F)ccc1F` here?
The ΔTm was -2.59 °C.

`C[C@@H]1C[C@H](C)CN(c2ncc(Cl)c(Nc3ccc4c(c3)cc(OC(C)(C)C(=O)O)c(=O)n4C)n2)C1` was tested. Which ΔTm did it give?
The ΔTm was 0.15 °C.

With `CNc1ncc2cc(-c3ccc(-c4cccc(C)n4)cc3Cl)c(=O)n(C[C@H]3OC[C@H](N)CO3)c2n1` as the molecule, how does the ΔTm read?
The ΔTm was -2.28 °C.

With `CC(C)[C@H](CO)Nc1nc(Nc2ccc(C(=O)O)c(Cl)c2)c2ncn(C(C)C)c2n1` as the molecule, how does the ΔTm read?
Its ΔTm is -2.66 °C.

For `CC(=O)Nc1c(F)cc(C(=O)N[C@H]2CC[C@H](O)CC2)cc1O[C@@H](C)c1ccccc1`, which ΔTm is on record?
The ΔTm was -0.63 °C.

How did the ΔTm turn out when `O=C1COc2cc(C(=O)N(Cc3ccc(C(=O)Nc4ccncn4)cc3)C3CC3)ccc2N1` was run?
The ΔTm was -2.92 °C.

Which ΔTm does the source give for `Cc1nn(C)c(COc2ccc(N3CCN(S(=O)(=O)N(C)C)CC3)cc2)c1-c1cccc2c(CCCOc3cccc4ccccc34)c(C(=O)O)n(CCN3CCOCC3)c12` here?
Its ΔTm is -0.84 °C.

With `CNS(=O)(=O)c1ccc(N(C)C)c(Nc2ncnc3cc(OC)c(OC)cc23)c1` as the molecule, how does the ΔTm read?
Its ΔTm is -2.8 °C.

With `CN[C@@H](C)C(=O)N[C@H](C(=O)N1CCC[C@H]1c1nc(C(=O)c2ccc(F)cc2)cs1)C1CCCCC1` as the molecule, how does the ΔTm read?
The ΔTm was -1.98 °C.

With `Cn1c(C(=O)N[C@@H](CO)c2ccc(C(=O)O)cc2)cc2cc(Cl)ccc21` as the molecule, how does the ΔTm read?
Its ΔTm is 0.31 °C.

Which ΔTm does the source give for `CN(C)C(=O)c1cc2cnc(Nc3ccc(N4CCN(CCCCNC(=O)COc5cccc6c5C(=O)N(C5CCC(=O)NC5=O)C6=O)CC4)cn3)nc2n1C1CCCC1` (configuration not stated) here?
Its ΔTm is -1.79 °C.

Which ΔTm does the source give for `C[C@H]1CN(C2COC2)CCN1c1ccc(Nc2cc(-c3ccnc(N4CCn5c(cc6c5CC(C)(C)C6)C4=O)c3CO)cn(C)c2=O)nc1` here?
The ΔTm was 0.42 °C.

With `C[C@@H]1OCC2(CCN(c3cnc(Sc4ccnc(N)c4Cl)c(N)n3)CC2)[C@@H]1N` as the molecule, how does the ΔTm read?
Its ΔTm is -0.86 °C.

`CC1(C)Oc2ncnc(N)c2N=C1c1ccc([C@H]2CC[C@H](CC(=O)O)CC2)cc1` was tested. Which ΔTm did it give?
The ΔTm was -0.57 °C.

Which ΔTm does the source give for `Cn1cc(Nc2nccc(N3CC4CCC(C3)N4C(=O)[C@@H]3CC3(F)F)n2)cn1` here?
The ΔTm was -1.71 °C.

`COc1cc(F)ccc1-c1cc(Nc2cc(CS(C)(=N)=O)ccn2)ncc1F` (configuration not stated) was tested. Which ΔTm did it give?
The ΔTm was -2.98 °C.

Source: ChEMBL document CHEMBL5308504, “Tm Shift (DSF) assay results for EUbOPEN Chemogenomics Library” (2023)
